Measurements as given in PubChem BioAssay (NCI).
Compounds without any hit were thinned out: in the full panel of roughly 83,000, 20% have a hit.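 Results are percent growth after 48 hours of single-concentration exposure. 100 means growth as in untreated cells, lower positive values show inhibition; negative values down to -100 show cell death.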 Active and inactive are the calls of the source. The calls were made as follows: active = growth percent below 10; inactive = the rest.

Legend:
Assay in all cases: NCI-60 one-dose screen, 48 h (100 = growth as untreated, 0 = no growth, -100 = all killed)
Settings in all cases: 10 µM unless noted
[1] = test system: HCT-15 colon
[2] = test system: HT29 colon
[3] = test system: SNB-75 CNS
[4] = test system: SNB-19 CNS
[5] = test system: U251 CNS
[6] = test system: PC-3 prostate
[7] = test system: SK-MEL-5 melanoma
[8] = test system: UACC-62 melanoma
[9] = test system: LOX IMVI melanoma
[10] = test system: SK-MEL-28 melanoma

Measured: growth

NC(=O)c1c(NC(=O)c2cccc(C(F)(F)F)c2)sc2c1CCC(=O)C2
active: [1] -21.2% | [2] 3.32% | [3] -75.9% | [5] 7.56% | [6] -29.8% | [7] -56.3% | [8] -45.4% | [9] 5.08%
inactive: [4] 11.6% | [10] 20.7%

COc1cc2nc3sc(C(=O)Nc4ccc(C(=O)OC(C)C)cc4)c(C(=O)Nc4ccc(Cl)cc4C)n3c(=O)c2cc1OC
inactive: [1] 93.7% | [2] 41.2% | [3] 48% | [4] 96.9% | [5] 66.3% | [6] 30.2% | [7] 73% | [8] 67.6% | [9] 69.7% | [10] 101%

CCOC(=O)c1cc(C(=O)c2cc(OC)c(OC)c(OC)c2)n2ccccc12
inactive: [1] 29% | [3] 32.9% | [4] 43.4% | [5] 21.6% | [6] 22.1% | [7] 37.7% | [8] 37.8% | [9] 47% | [10] 72.3%
active: [2] 1.16%

Cc1ccc(NC(=O)Cn2c(Br)nc3c2c(=O)n(C)c(=O)n3C)cc1
inactive: [1] 45.8% | [2] 55.2% | [4] 50.7% | [6] 30.3% | [7] 25.6% | [8] 45.5% | [10] 52%
active: [3] 5.65% | [5] 4.05% | [9] -9.57%

CCNc1ccc(-c2nc3ccccc3n3cccc23)cc1
inactive: [1] 82.5% | [2] 80% | [3] 67.6% | [4] 92.2% | [5] 82.9% | [6] 68.9% | [7] 71.2% | [8] 66.2% | [9] 73.4% | [10] 86.5%

CCOc1ccc(-n2nc(C(=O)NCc3ccccc3OC)nc2-c2cc(OC)c(OC)c(OC)c2)cc1
inactive: [1] 29% | [2] 40.6% | [3] 30% | [4] 45.2% | [5] 42.5% | [6] 24.6% | [8] 37% | [9] 36.3% | [10] 36.6%
active: [7] -1.22%

CCOC(=O)c1c(C)nc2ccccc2c1/C=C/c1ccccc1
inactive: [1] 64.3% | [2] 82.6% | [3] 80.1% | [4] 77.3% | [5] 79.7% | [6] 69.9% | [8] 52.2% | [9] 71.8% | [10] 102%
active: [7] -0.202%

Cc1ccc(CNc2ccc3nc(CCC(C)C)[nH]c3c2)cc1
inactive: [1] 79.5% | [2] 92.4% | [3] 86.4% | [4] 89% | [5] 91.8% | [6] 77.9% | [7] 97.8% | [8] 90.7% | [9] 94.5% | [10] 98%

CCOC(=O)c1ccccc1-c1c2ccc(=[N+](C)C)cc-2oc2cc(N(C)C)ccc12
active: [2] -0.175% | [3] 7.68% | [6] 5.32% | [7] -68.1% | [8] 9.47%
inactive: [1] 70.2% | [4] 18.2% | [5] 14.6% | [9] 94.6% | [10] 32%

C=C1C(=O)O[C@H]2[C@H]1CC/C(CNC(=O)c1c[nH]c3ccc(F)cc13)=C\CC[C@@]1(C)O[C@@H]21
inactive: [3] 45% | [4] 61.3% | [5] 31.7% | [6] 31.8% | [7] 61.4%
active: [1] -69.6% | [2] -59.5% | [8] -37.3% | [9] -88.4% | [10] -24.3%

COC(=O)/C=C1/SC(=Nc2ccc([N+](=O)[O-])cc2)N(CCc2c[nH]c3ccc(O)cc23)C1=O
active: [9] -21.9%
inactive: [1] 46.9% | [2] 42.6% | [3] 54.4% | [4] 40.3% | [5] 36.3% | [6] 38.6% | [7] 50.5% | [8] 30.1% | [10] 52.7%

O=C(O)/C=C/C(=O)Nc1cccc(Cn2nnc3cc(Cl)c(Cl)cc32)c1
inactive: [1] 95.3% | [2] 110% | [3] 86.4% | [4] 100% | [5] 103% | [6] 102% | [7] 99.1% | [8] 97.6% | [9] 97.3% | [10] 106%

CN1CCN(CCCOc2cccc3nc(Nc4ccc(F)c(F)c4)ccc23)CC1
active: [1] -79.9% | [2] -69.5% | [3] -5.9% | [4] -17.4% | [5] -70.3% | [6] -43.6% | [7] -100% | [8] -75.4% | [9] -87.7% | [10] -82.3%

COc1ccc2c(c1)c(/C(O)=C1\COC(=O)C1=O)cn2Cc1ccc(F)cc1
inactive: [1] 87.8% | [2] 115% | [3] 104% | [4] 100% | [5] 101% | [6] 89.7% | [7] 97.9% | [8] 88.9% | [9] 100% | [10] 105%

CCS/C(Nc1ccccc1)=C(\C#N)C(=O)Nc1ccc(OC)cc1
active: [2] 6.46%
inactive: [1] 16.9% | [3] 18.2% | [4] 23.1% | [5] 16.6% | [6] 47.9% | [7] 17.8% | [8] 27.2% | [9] 36.6% | [10] 58.9%

COc1ccccc1C(=O)Nc1cccc(NC(=O)c2ccoc2C)c1
inactive: [1] 28.7% | [3] 19.3% | [4] 30.4% | [5] 21.9% | [6] 30.5% | [7] 20.5% | [8] 29.7% | [9] 37.3% | [10] 60.1%
active: [2] 6.04%

CC1(C)C(N)=Nc2cc(OCCCN3Cc4ccccc4C3)c(OCC3CC3)cc21
inactive: [1] 40% | [2] 31.6% | [3] 77.3% | [4] 85.2% | [5] 56.4% | [6] 49.6% | [7] 53.1% | [8] 78% | [9] 33.7% | [10] 56.2%

Nc1nc2c(c3ncccc13)C(c1cccc(Cl)c1)Cc1ncccc1-2 (stereo not given)
active: [2] 2.28%
inactive: [1] 22.2% | [3] 32.5% | [4] 21.1% | [5] 16% | [6] 18.3% | [7] 29.3% | [8] 22.1% | [9] 36.8% | [10] 63.9%

Cc1ccc(-c2nc3nc(-c4ccccc4)nc(N4CCCN(S(C)(=O)=O)CC4)c3o2)cc1
inactive: [1] 73.3% | [2] 58.4% | [3] 17.4% | [4] 86.5% | [5] 69.7% | [6] 68.3% | [7] 89.4% | [8] 81.7% | [9] 71.7% | [10] 70.9%

COc1ccc(/C=C2\COc3ccc(O)cc3C2=O)cc1
inactive: [1] 77.5% | [2] 80.1% | [3] 96.8% | [4] 96.7% | [5] 85.5% | [6] 95.2% | [7] 99.3% | [8] 85.7% | [9] 74.3% | [10] 102%

C/C(=N\O)[C@@H]1CC[C@]2(CO)CC[C@]3(C)[C@H](CC[C@@H]4[C@@]5(C)CCCNC(C)(C)[C@@H]5CC[C@]43C)[C@@H]12
inactive: [1] 83.6% | [2] 24.5% | [3] 68.9% | [4] 89.4% | [5] 61.4% | [6] 60.6% | [7] 84.1% | [8] 90.5% | [9] 77.6% | [10] 93.2%

O=C(NNc1cnccn1)c1nc2cc(F)ccc2n2cccc12
active: [7] -48.2% | [8] -21.1% | [9] -53.5%
inactive: [1] 25.7% | [2] 27.9% | [3] 41.1% | [4] 26.2% | [5] 14% | [6] 29.4% | [10] 21%

C#CCNC(=O)[C@]1(C)CCC[C@@]2(C)[C@H]1CC=C1C=C(C(C)C)CC[C@@H]12
inactive: [1] 94.8% | [2] 102% | [3] 86.5% | [4] 101% | [5] 106% | [6] 95.4% | [7] 102% | [8] 92.1% | [9] 96.8% | [10] 111%

COc1ccc(-c2nc(/C=C3\C(=O)N(C)c4ccccc43)c3ccccn23)cc1
inactive: [1] 90% | [2] 96.8% | [3] 51.1% | [4] 78.7% | [5] 75.1% | [6] 86.9% | [7] 65.5% | [8] 68.5% | [9] 65.2% | [10] 99.6%

COc1cc(C(=O)c2c(-c3ccccc3)oc3c(OC)cccc23)cc(OC)c1OC
inactive: [4] 25% | [5] 14.2% | [6] 17.2% | [8] 30.2% | [9] 12.2% | [10] 59.9%
active: [1] 5.88% | [2] 8.2% | [3] 7.41% | [7] -42.3%

C=C(c1ccc(OC)c(/C=C/C(=O)c2ccc3c(c2)OCO3)c1)c1cc(OC)c(OC)c(OC)c1
inactive: [2] 10.2% | [4] 30.9% | [5] 11% | [6] 26.5% | [10] 11.5%
active: [1] -8.44% | [3] 5.07% | [7] 0.661% | [8] 2.65% | [9] -51.1%
